About 83,000 compounds went through this panel and 20% of them were active in at least one assay; those are over-represented in the sample as a whole.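 Compound tested at a single concentration for 48 hours in 96-well plates; a percent growth value below 10 was scored as active.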 Activity calls are given as the source filed them.
Legend:
Test in all cases: NCI-60 one-dose screen, 48 h (100 = growth as untreated, 0 = no growth, -100 = all killed)
Conditions in all cases: 10 µM unless noted
SR leukemia = test system: SR leukemia
RPMI-8226 leukemia = test system: RPMI-8226 leukemia
OVCAR-8 ovarian = test system: OVCAR-8 ovarian
OVCAR-5 ovarian = test system: OVCAR-5 ovarian
OVCAR-4 ovarian = test system: OVCAR-4 ovarian
SK-OV-3 ovarian = test system: SK-OV-3 ovarian
IGROV1 ovarian = test system: IGROV1 ovarian
OVCAR-3 ovarian = test system: OVCAR-3 ovarian
HS 578T breast = test system: HS 578T breast
NCI/ADR-RES ovarian = test system: NCI/ADR-RES ovarian
T-47D breast = test system: T-47D breast
BT-549 breast = test system: BT-549 breast
MDA-MB-435 melanoma = test system: MDA-MB-435 melanoma
SW-620 colon = test system: SW-620 colon
MCF7 breast = test system: MCF7 breast
HCC-2998 colon = test system: HCC-2998 colon
KM12 colon = test system: KM12 colon
HCT-116 colon = test system: HCT-116 colon

Measured: growth

IP(CCCCCCCCCCSc1n(Cc2ccc3ccccc3c2)c(-c2ccccc2)c(-c2ccccc2)[n+]1Cc1ccc2ccccc2c1)(c1ccccc1)(c1ccccc1)c1ccccc1
active: SR leukemia -39.8% | RPMI-8226 leukemia -38% | OVCAR-8 ovarian -50.3% | OVCAR-5 ovarian -76.1% | OVCAR-4 ovarian -68.6% | SK-OV-3 ovarian -63% | IGROV1 ovarian -66.5% | OVCAR-3 ovarian -86.4% | HS 578T breast -30.4% | T-47D breast -57.4% | BT-549 breast -71.4% | MDA-MB-435 melanoma -81.7% | SW-620 colon -77.8% | MCF7 breast -54.2% | HCC-2998 colon -86.8% | KM12 colon -83.3%
inactive: NCI/ADR-RES ovarian 29.6%

Nc1cc(F)ccc1NC(=O)c1ccc(NC(=O)C/C=C/c2cccnc2)cn1
active: RPMI-8226 leukemia -3.11% | T-47D breast 5.13% | MCF7 breast 5.2%
inactive: SR leukemia 24.6% | OVCAR-8 ovarian 17.8% | OVCAR-5 ovarian 21.4% | OVCAR-4 ovarian 29.1% | SK-OV-3 ovarian 34.9% | IGROV1 ovarian 13.8% | OVCAR-3 ovarian 27.4% | HS 578T breast 21.1% | NCI/ADR-RES ovarian 20.4% | BT-549 breast 25.3% | MDA-MB-435 melanoma 13.7% | SW-620 colon 10.6% | HCC-2998 colon 15.5% | KM12 colon 24.5%

CNC(=O)c1cc(N2CCc3cc(NC(=O)Nc4ccc(Cl)c(Cl)c4)ccc32)ccn1
inactive: SR leukemia 64.4% | RPMI-8226 leukemia 57.1% | OVCAR-8 ovarian 90% | OVCAR-5 ovarian 96.8% | OVCAR-4 ovarian 86.4% | SK-OV-3 ovarian 88.8% | IGROV1 ovarian 94% | OVCAR-3 ovarian 105% | HS 578T breast 62% | NCI/ADR-RES ovarian 93% | T-47D breast 63.4% | BT-549 breast 77% | MDA-MB-435 melanoma 84.2% | SW-620 colon 114% | MCF7 breast 63.3% | HCT-116 colon 92.7% | HCC-2998 colon 98% | KM12 colon 30.4%

O=C(NNc1nc2cc(F)ccc2n2cncc12)c1cnccn1
inactive: SR leukemia 17% | RPMI-8226 leukemia 25.4% | OVCAR-8 ovarian 21% | OVCAR-5 ovarian 50% | OVCAR-4 ovarian 31.1% | SK-OV-3 ovarian 28.4% | IGROV1 ovarian 27.6% | OVCAR-3 ovarian 28.2% | HS 578T breast 71.8% | NCI/ADR-RES ovarian 12.2% | T-47D breast 33.7% | BT-549 breast 55% | MDA-MB-435 melanoma 25% | SW-620 colon 24.5% | MCF7 breast 14.8% | HCT-116 colon 23% | KM12 colon 20.8%

CCOC(=O)c1c(NCC(=O)Nc2cccc(Cl)c2)sc2c1CCCC2
inactive: SR leukemia 69.4% | RPMI-8226 leukemia 78.6% | OVCAR-8 ovarian 87.7% | OVCAR-5 ovarian 94.5% | OVCAR-4 ovarian 80.3% | SK-OV-3 ovarian 84.2% | IGROV1 ovarian 50.6% | OVCAR-3 ovarian 82.8% | HS 578T breast 77.4% | NCI/ADR-RES ovarian 81.6% | T-47D breast 63.4% | BT-549 breast 70.1% | SW-620 colon 76.1% | MCF7 breast 43% | HCT-116 colon 73.5% | KM12 colon 95.8%
active: MDA-MB-435 melanoma -2.01%

C=C1C(=O)O[C@@H]2C[C@@H](C)/C=C\C(=O)[C@](C)(OC(C)=O)C[C@H](OC(=O)/C(C)=C\C)[C@@H]12
inactive: OVCAR-4 ovarian 18.2% | SK-OV-3 ovarian 80.7% | HS 578T breast 19.1% | NCI/ADR-RES ovarian 10.5% | MCF7 breast 11.2% | KM12 colon 11.9%
active: SR leukemia 3.84% | RPMI-8226 leukemia -12.6% | OVCAR-8 ovarian -16.1% | OVCAR-5 ovarian -29.5% | IGROV1 ovarian -19.7% | OVCAR-3 ovarian -23.3% | T-47D breast -72.8% | BT-549 breast -9.56% | MDA-MB-435 melanoma -53.4% | SW-620 colon -29.5%

COC[C@]12CC[C@@H](C)[C@H](C)[C@H]1C1=CC[C@@H]3[C@@]4(C)CCCNC(C)(C)[C@@H]4CC[C@@]3(C)[C@]1(C)CC2
active: SR leukemia -3.33% | RPMI-8226 leukemia 2.86% | SW-620 colon -42.1% | MCF7 breast -33.2% | HCT-116 colon 5.39%
inactive: OVCAR-8 ovarian 62.4% | OVCAR-5 ovarian 61.6% | OVCAR-4 ovarian 38% | SK-OV-3 ovarian 85.4% | IGROV1 ovarian 30.2% | OVCAR-3 ovarian 41.4% | HS 578T breast 74.3% | NCI/ADR-RES ovarian 44.3% | T-47D breast 39.8% | BT-549 breast 66.1% | HCC-2998 colon 20.1% | KM12 colon 19.3%

COc1cc2cc(Oc3ccc(NC(=O)Nc4cc(C(F)(F)F)cc(C(F)(F)F)c4)cc3)c(C)nc2cc1OCCN(C)C
inactive: SR leukemia 121% | RPMI-8226 leukemia 113% | OVCAR-8 ovarian 113% | OVCAR-5 ovarian 109% | OVCAR-4 ovarian 104% | SK-OV-3 ovarian 113% | IGROV1 ovarian 104% | OVCAR-3 ovarian 120% | HS 578T breast 101% | NCI/ADR-RES ovarian 109% | T-47D breast 106% | BT-549 breast 114% | MDA-MB-435 melanoma 106% | SW-620 colon 106% | MCF7 breast 93% | HCT-116 colon 110% | KM12 colon 104%

Cc1cc(O)c(=O)cc2c1C[C@H]1CC(C)(C)/C=C/C[C@]3(C)Oc4cc(=O)c(O)cc(C)c4C[C@H]3C[C@H](O)[C@@]1(C)O2
inactive: OVCAR-5 ovarian 26.9% | OVCAR-3 ovarian 14.5% | HS 578T breast 18.7% | SW-620 colon 15.1% | HCT-116 colon 11.3% | HCC-2998 colon 30.8% | KM12 colon 23.6%
active: SR leukemia 4.18% | RPMI-8226 leukemia -0.673% | OVCAR-8 ovarian 2.98% | OVCAR-4 ovarian 9.74% | SK-OV-3 ovarian -14.3% | IGROV1 ovarian 6.73% | NCI/ADR-RES ovarian 1.38% | T-47D breast -2.55% | BT-549 breast 1.87% | MCF7 breast 7.16%

NS(=O)(=O)c1ccc(Nc2nc(N/N=C/c3ccc(F)cc3)nc(Nc3ccccc3)n2)cc1
inactive: SR leukemia 57.7% | RPMI-8226 leukemia 50.6% | OVCAR-8 ovarian 29.4% | OVCAR-5 ovarian 75.3% | OVCAR-4 ovarian 55.5% | SK-OV-3 ovarian 71.2% | IGROV1 ovarian 43.5% | OVCAR-3 ovarian 30.4% | HS 578T breast 40.6% | NCI/ADR-RES ovarian 95.6% | T-47D breast 20.7% | BT-549 breast 67.2% | MDA-MB-435 melanoma 53.5% | SW-620 colon 75.7% | MCF7 breast 28.6% | HCT-116 colon 44.7% | KM12 colon 30.9%

C=C(C)[C@@H]1CC[C@]2(COS(C)(=O)=O)CC[C@]3(C)[C@H](CC[C@@H]4[C@@]5(C)CCCNC(C)(C)[C@@H]5CC[C@]43C)[C@@H]12
active: SR leukemia -1.07% | SW-620 colon 4.87% | MCF7 breast 3.49%
inactive: RPMI-8226 leukemia 44.9% | OVCAR-8 ovarian 92.1% | OVCAR-5 ovarian 92.5% | OVCAR-4 ovarian 95.8% | SK-OV-3 ovarian 107% | IGROV1 ovarian 78.2% | OVCAR-3 ovarian 92.2% | HS 578T breast 91.4% | NCI/ADR-RES ovarian 92% | T-47D breast 77.5% | BT-549 breast 93.9% | MDA-MB-435 melanoma 44.9% | HCT-116 colon 15.6% | KM12 colon 26.2%

C=C(C)C(=O)O[C@H]1C[C@@]2(C)OC(=CC2=O)/C(C)=C\[C@H]2OC(=O)C(=C)[C@H]12
inactive: OVCAR-4 ovarian 36.1% | SK-OV-3 ovarian 77% | HS 578T breast 21.9% | NCI/ADR-RES ovarian 15.7% | MCF7 breast 11.7%
active: SR leukemia -19.6% | RPMI-8226 leukemia -15.3% | OVCAR-8 ovarian 4.8% | OVCAR-5 ovarian -56.4% | IGROV1 ovarian 7.34% | OVCAR-3 ovarian -72.1% | T-47D breast -0.517% | BT-549 breast -9.12% | MDA-MB-435 melanoma -57.4% | SW-620 colon -41.7% | HCT-116 colon -68.5% | KM12 colon -8.25%

NC(=O)c1c(NC(=O)c2cccc(C(F)(F)F)c2F)sc2c1CCC(=O)C2
active: RPMI-8226 leukemia -5.06% | OVCAR-4 ovarian 6.91% | SW-620 colon 2.94% | MCF7 breast 6.11% | KM12 colon 7.39%
inactive: SR leukemia 18.7% | OVCAR-8 ovarian 18.3% | OVCAR-5 ovarian 15.6% | SK-OV-3 ovarian 77.2% | IGROV1 ovarian 23.7% | OVCAR-3 ovarian 11.6% | HS 578T breast 33.9% | NCI/ADR-RES ovarian 11% | T-47D breast 11.8% | BT-549 breast 11.4% | MDA-MB-435 melanoma 12.3% | HCC-2998 colon 44.1%

Brc1cccc(/C=N/Nc2nc(N/N=C/c3cccc(Br)c3)nc(N3CCOCC3)n2)c1
active: SR leukemia 7.93%
inactive: RPMI-8226 leukemia 34.2% | OVCAR-8 ovarian 37.4% | OVCAR-5 ovarian 72.4% | OVCAR-4 ovarian 54.2% | SK-OV-3 ovarian 92.9% | IGROV1 ovarian 42.8% | OVCAR-3 ovarian 42.4% | HS 578T breast 66.2% | NCI/ADR-RES ovarian 41.8% | T-47D breast 56.4% | BT-549 breast 52.7% | MDA-MB-435 melanoma 33.4% | SW-620 colon 24.7% | MCF7 breast 22.1% | HCC-2998 colon 31.5% | KM12 colon 30.3%

O=c1[nH]c(CNc2ccc(NCc3c(-c4ccccc4)no[n+]3[O-])cc2)nc2c1cnn2-c1ccccc1
inactive: SR leukemia 45.7% | RPMI-8226 leukemia 61.9% | OVCAR-8 ovarian 79.4% | OVCAR-5 ovarian 109% | OVCAR-4 ovarian 64.3% | SK-OV-3 ovarian 102% | IGROV1 ovarian 73.5% | OVCAR-3 ovarian 94.4% | HS 578T breast 85.8% | NCI/ADR-RES ovarian 60.6% | T-47D breast 42.5% | BT-549 breast 62.1% | MDA-MB-435 melanoma 77.8% | SW-620 colon 92.8% | MCF7 breast 50.1% | HCT-116 colon 49.6% | KM12 colon 73.3%

COc1cc(/C=C2\SC(=O)NC2=O)ccc1OCC(=O)Nc1ccc(C(=O)/C=C/c2cc3ccccc3nc2Cl)cc1
inactive: SR leukemia 27.7% | OVCAR-8 ovarian 84% | OVCAR-5 ovarian 109% | OVCAR-4 ovarian 52.9% | SK-OV-3 ovarian 104% | IGROV1 ovarian 92.6% | OVCAR-3 ovarian 104% | HS 578T breast 99.1% | NCI/ADR-RES ovarian 97.9% | T-47D breast 66.3% | BT-549 breast 72.9% | MDA-MB-435 melanoma 83.6% | SW-620 colon 96.6% | MCF7 breast 20.9% | KM12 colon 91.6%
active: RPMI-8226 leukemia -1.87% | HCT-116 colon -62%
